Screens (PubChem)
A selection: hits, their analogues and other compounds. The true share with any hit is near 22%.
CYP2C19 act: cytochrome P450 2C19 (human) activation; recombinant CYP2C19, luciferin-H EGE luminescence; stronger effect = higher value; 0 = fully inhibited enzyme, 1 = untreated enzyme; 96,000 tested, under 10 active; activation factor at 5 µM; P33261;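 active means activation factor of at least 2 at 5 µM in the primary screen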;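 further: 0 = wells with 2.5 mM tranylcypromine and 1 = vehicle-only wells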
Target sequence (P33261 whole entry, looked up): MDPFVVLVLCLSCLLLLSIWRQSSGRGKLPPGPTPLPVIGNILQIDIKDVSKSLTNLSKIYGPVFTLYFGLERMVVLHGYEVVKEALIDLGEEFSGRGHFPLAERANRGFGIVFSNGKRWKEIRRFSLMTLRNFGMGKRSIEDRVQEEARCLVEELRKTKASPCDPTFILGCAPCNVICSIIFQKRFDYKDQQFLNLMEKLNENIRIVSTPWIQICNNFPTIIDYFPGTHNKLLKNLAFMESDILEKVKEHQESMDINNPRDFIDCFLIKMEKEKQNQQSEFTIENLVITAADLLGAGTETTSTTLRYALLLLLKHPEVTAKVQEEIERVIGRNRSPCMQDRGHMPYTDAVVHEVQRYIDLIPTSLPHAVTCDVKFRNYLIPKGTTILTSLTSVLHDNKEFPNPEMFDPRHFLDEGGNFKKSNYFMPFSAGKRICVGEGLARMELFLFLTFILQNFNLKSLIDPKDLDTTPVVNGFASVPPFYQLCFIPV
CYP2C9 inh: blocks human cytochrome P450 2C9. P11712. CYP2C9 Supersomes, luciferin-H conversion, luminescence. inhibition, % at 5 µM. hit rate 20% among 96,000. AID 777;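 active means blocking of liver enzyme CYP2C9 beyond about 50% at 5 µM, limit read from the data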
CYP2C9 act: increases human cytochrome P450 2C9 activity; activation factor at 5 µM; AID 1024; hit rate 1.4% among 96,000; recombinant CYP2C9, luciferin-H conversion, luminescence; stronger effect = higher value; factor 1 = untreated enzyme, 0 = blocked;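 active means activation factor of 2 or more for CYP2C9 at a 5 µM dose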;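 further: 0 = sulfaphenazole-blocked wells and 1 = vehicle-only wells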
CYP2C19 inh: inhibitors of human CYP2C19; AID 778; CYP2C19 Supersomes, luciferin-H EGE luminescence, 30 min; inhibition, % at 5 µM; hit rate 21% among 96,000; P33261;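 active means CYP2C19 inhibition above a set limit at 5 µM in the primary screen, cut at about 50% in these data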;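 further: plate controls were negative control wells for no effect and 2.5 mM tranylcypromine positive control for full effect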
Measles CPE: protection of cells from measles virus; Measles virus-infected cells, CPE protection, absorbance; hit rate 1.5% among 140,000; protection (pct of control), % at 4 µM; in the data active means protection mostly above about 24%, no sharp cut-off; inactive means mostly below about 26%
Active calls of the source: *; · = no result given.

SMILES	CYP2C19 act	CYP2C9 inh	CYP2C9 act	CYP2C19 inh	Measles CPE
C=CCN(C(=O)CNC(=O)c1ccco1)C(C(=O)NC1CCCCC1)c1ccc(OC)cc1OC (centres undefined)	0.5	46	0.5	46	10
COC(=O)[C@H](Cc1ccccc1)NC(=O)Nc1ccc(C)cc1	0.3	17	0.8	66*	2
O=C1CN(C(=O)CSc2nnnn2-c2ccc(Cl)cc2)c2ccccc2N1	0.9	-5	1	13	4
CCCc1nc2ccccc2c(C(=O)O)c1CC	1	1	1	2	1
Cc1ccc(Cl)cc1N1CCN(c2cccc[n+]2C)CC1	·	·	·	·	16
O=C(CN1C(=O)C2C3C=CC(C3)C2C1=O)Nc1ccc(S(=O)(=O)N2CCCCC2)cc1 (centres undefined)	·	·	·	·	4
CC1CCCN(S(=O)(=O)c2ccc(C(=O)Nc3nnc(-c4ccccc4Cl)o3)cc2)C1 (centres undefined)	1	9	0.9	-5	2
O=C(CSc1nnc(-c2ccccc2)o1)N1CCc2ccccc2C1	0.9	12	0.9	13	17
CCN(CC)S(=O)(=O)c1cccc(-c2nnc(SC(C)C#N)n2Cc2ccccc2)c1 (centres undefined)	0.4	64*	0.4	61*	6
O=C(NCc1cccnc1)C1CC(=O)N(CCc2ccccc2)C1 (centres undefined)	0.2	1	1	80*	13
Cc1cc(NC(=O)COC(=O)C2COc3ccccc3O2)no1 (centres undefined)	0.9	12	0.9	7	2
CCOC(=O)COc1ccc(S(=O)(=O)Nc2ccc(C)cc2)cc1	0.8	59*	0.4	20	4
COc1ccc(S(=O)(=O)N2CCC(C(=O)Nc3ccccc3C)CC2)c2cccnc12	0.4	32	0.7	63*	29
COc1ccc(C(=O)C(OC(=O)CNC(=O)c2ccco2)c2ccccc2)cc1 (centres undefined)	0.5	19	0.8	46	53*
Cn1c(Cc2c[nH]c3ccccc23)n[nH]c1=S	0.3	38	0.6	67*	7
COC(=O)c1ccc(NC2(C#N)C(=O)Nc3ccccc32)cc1 (centres undefined)	0.5	71*	0.3	52*	5
CCC(=O)Nc1cc(ON=C(C)C)cc([N+](=O)[O-])c1	·	·	·	·	96*
COC(=O)CC/C(O)=C1\C(=O)CC(C)(C)CC1=Nc1ccccc1OC	0.7	14	0.9	32	3
CC1=CCC2C(=O)N(Cc3ccccc3)C(=O)C2C1 (centres undefined)	0.6	32	0.7	40	3
O=C(CSc1nnc(-c2ccncc2)o1)Nc1ccccc1Cl	0.1	17	0.8	90*	7
C[n+]1ccn(CC(=O)c2ccc(Cl)cc2)c1	·	·	·	·	39*
CC1=C(C(=O)Nc2cccnc2)C(c2ccc3c(c2)OCO3)C2=C(CCCC2=O)N1 (centres undefined)	0.8	40	0.6	20	7
COC(=O)c1[nH]c2ccc(Br)cc2c1NC(=O)CN1CCCc2ccccc21	0.8	88*	0.1	16	23
COc1ccc(NC(=O)CCN2CCC(C)CC2)cc1	0.9	7	0.9	8	11
COc1ccc(C(=O)OCC(=O)Nc2ccc(F)c(F)c2F)cc1OC	0.9	-1	1	12	6
SMILES	CYP2C19 act	CYP2C9 inh	CYP2C9 act	CYP2C19 inh	Measles CPE
O=c1[nH]c(/C(Cl)=C/c2cccc(C(F)(F)F)c2)nc2cc(Cl)ccc12	·	·	·	·	17
CC1Cc2ccccc2N1C(=O)CCn1c(=O)oc2ccccc21 (centres undefined)	0.1	77*	0.2	94*	14
O=C(CSC1=NS(=O)(=O)c2ccccc21)Nc1ccccc1	0.5	32	0.7	53*	6
CCNC(=S)N/N=C/c1ccc(-c2ccccc2)o1	·	·	·	·	2
COc1ccc(-c2cc(C3CC3)nc3sc(C#N)c(N)c23)cc1	0.4	59*	0.4	57*	7
CC1(C)N=C(SCC(=O)Nc2ccc(Cl)cc2)C(c2ccc(Cl)cc2)=N1	0.6	40	0.6	38	10
CS(=O)(=O)N(CC(=O)N1CCCCC1)Cc1ccc(Cl)cc1	·	·	·	·	19
COC(=O)c1ccc(CSc2nnc(Nc3ccc(C)cc3)s2)o1	0.8	26	0.7	24	23
COc1cccc(-c2nnc3sc(-c4cccs4)nn23)c1	0.6	42	0.6	40	12
N#Cc1nc(-c2ccco2)oc1N1CCN(Cc2ccccc2)CC1	0.7	24	0.8	35	14
O=C(Nc1ccccc1N1CCCCC1)c1ccc(F)cc1	0.8	-1	1	16	3
CCOc1ccc(CCNS(=O)(=O)c2cnc[nH]2)cc1OCC	0.3	94*	0.1	68*	21
CCSc1nnc(NC(=O)C2CCCCC2)s1	0.6	27	0.7	37	4
COc1cccc(CNn2c(-c3cccc(C)c3)nc3ccccc3c2=O)c1	0	98*	0	98*	17
COc1cccc(N2C(=O)C3CCCN3C2c2ccc(Cl)cc2)c1 (centres undefined)	0.3	50*	0.5	69*	27
COc1ccc(Br)cc1CN(C)CC(=O)Nc1c(Cl)ccc(C)c1Cl	·	·	·	·	11
C=CCOC(=O)C1=C(C)NC(SCC(=O)N(CC)CC)=C(C#N)C1c1ccco1 (centres undefined)	0.3	80*	0.2	69*	6
CC1=C(C)CC(C(=O)NCCc2ccccc2)C(C(=O)O)C1 (centres undefined)	0.8	12	0.9	15	8
COc1ccc(Cc2nnc(SCc3nc4ccccc4c(=O)[nH]3)n2C)cc1	0.9	62*	0.4	9	9
O=C(NCCCN=C1NS(=O)(=O)c2ccccc21)c1ccco1	·	·	·	·	4
CCC(C)n1ncn(-c2ccc(N3CCN(c4ccc(OC)cc4)CC3)cc2)c1=O (centres undefined)	·	·	·	·	40
O=C(CSc1nnnn1-c1ccc(O)cc1)Nc1ccc(N2CCOCC2)c(Cl)c1	1.1	-74	1.7	-11	22
CC(C)OC(=O)Cn1cnc2ccc(Br)cc2c1=O	0.3	38	0.6	68*	5
C=CCN(CC=C)Cc1c(C)[nH]c2ccc(C(=O)OCC)cc2c1=O	0.9	18	0.8	14	4
COc1ccc(CNc2oc(COc3ccccc3Cl)nc2C#N)cc1	0.7	47	0.5	31	5
Cc1ccc(C(NC(=O)c2ccccc2)C(Cl)(Cl)Cl)cc1 (centres undefined)	·	·	·	·	22
CCN(CC)S(=O)(=O)c1ccc(NC(=O)C(C)N(c2ccccc2)S(C)(=O)=O)cc1 (centres undefined)	·	·	·	·	17
O=C(NCc1ccc2c(c1)OCO2)C1CCCN(S(=O)(=O)c2cccc3nonc23)C1 (centres undefined)	0.9	64*	0.4	14	12
COc1ccccc1CN(Cc1ccco1)S(=O)(=O)c1ccc(-n2cnnn2)c(OC)c1	0.3	85*	0.2	67*	18
